What was measured:
Assay in all cases: DAPPL (digital affinity profiling via proximity ligation, sequencing); 10 mM Tris-HCl pH 7.5, 50 mM NaCl, 1 mM DTT, 4% glycerol, room temperature, 30 min; GST-TFs on glutathione beads, 16-mer random dsDNA library, 0.1% formaldehyde crosslink after washing; high values mean tight binding
Conditions in all cases: protein: recombinant; tags: N-terminal GST; dsDNA, one strand shown
FLI1 = target: T1, FLI1 (Homo sapiens, UniProt Q01543 1-452)
T1 sequence: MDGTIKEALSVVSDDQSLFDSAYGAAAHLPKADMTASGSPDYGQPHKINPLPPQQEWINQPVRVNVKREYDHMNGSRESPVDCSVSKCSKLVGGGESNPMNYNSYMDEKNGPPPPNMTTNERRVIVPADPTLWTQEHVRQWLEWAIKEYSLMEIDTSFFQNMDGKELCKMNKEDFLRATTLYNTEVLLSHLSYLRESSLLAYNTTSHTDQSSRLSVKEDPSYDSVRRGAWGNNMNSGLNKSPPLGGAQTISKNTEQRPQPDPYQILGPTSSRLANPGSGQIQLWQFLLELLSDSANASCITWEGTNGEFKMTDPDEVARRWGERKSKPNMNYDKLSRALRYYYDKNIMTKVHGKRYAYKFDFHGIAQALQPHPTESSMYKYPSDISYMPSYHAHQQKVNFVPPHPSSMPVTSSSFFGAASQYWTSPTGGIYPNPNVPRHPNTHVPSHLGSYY
Method in brief: (§1)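 Binding signal is each hexamer's read frequency for a factor divided by its frequency in the tag-only sample. The factors were GST-fused human transcription factors from yeast, captured on glutathione beads, DNA-barcoded and pooled with that sample. Pools were incubated with 200 nmole of a random double-stranded 16-mer DNA library in Tris/NaCl/DTT/glycerol buffer at room temperature for 30 min, then washed, crosslinked with 0.1% formaldehyde, proximity-ligated with BsaI/T4 ligase (1 h, 37 °C), PCR-amplified and sequenced on an Illumina NextSeq500.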

ELK1 = target: T2, ELK1 (Homo sapiens, UniProt P19419 1-428)
T2 sequence: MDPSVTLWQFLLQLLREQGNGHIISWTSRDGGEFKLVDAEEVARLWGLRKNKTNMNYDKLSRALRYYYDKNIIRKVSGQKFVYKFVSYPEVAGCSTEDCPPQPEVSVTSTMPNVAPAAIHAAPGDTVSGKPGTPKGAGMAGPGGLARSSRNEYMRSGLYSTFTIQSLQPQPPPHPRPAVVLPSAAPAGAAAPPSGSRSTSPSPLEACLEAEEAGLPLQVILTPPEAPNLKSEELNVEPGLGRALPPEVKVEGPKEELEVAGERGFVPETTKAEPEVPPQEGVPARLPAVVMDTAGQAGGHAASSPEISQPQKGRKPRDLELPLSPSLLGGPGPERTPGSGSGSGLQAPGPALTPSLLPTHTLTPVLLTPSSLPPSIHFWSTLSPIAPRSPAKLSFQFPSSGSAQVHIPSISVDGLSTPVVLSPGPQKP
Method in brief: as §1

GABPA = target: T3, GABPA (Homo sapiens, UniProt Q06546 1-454)
T3 sequence: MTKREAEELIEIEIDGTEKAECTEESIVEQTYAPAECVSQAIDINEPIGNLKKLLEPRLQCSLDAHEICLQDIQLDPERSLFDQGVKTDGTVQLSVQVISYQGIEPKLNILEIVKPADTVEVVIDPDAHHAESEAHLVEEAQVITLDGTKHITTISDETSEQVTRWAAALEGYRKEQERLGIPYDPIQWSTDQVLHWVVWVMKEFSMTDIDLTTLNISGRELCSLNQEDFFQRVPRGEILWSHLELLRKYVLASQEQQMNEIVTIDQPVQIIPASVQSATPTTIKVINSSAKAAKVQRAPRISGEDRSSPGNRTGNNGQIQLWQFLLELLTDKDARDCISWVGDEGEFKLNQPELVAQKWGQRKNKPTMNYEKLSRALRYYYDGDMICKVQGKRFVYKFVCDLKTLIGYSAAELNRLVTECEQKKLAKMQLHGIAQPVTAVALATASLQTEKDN
Method in brief: as §1

ERG = target: T4, ERG (Homo sapiens, UniProt P11308 1-479)
T4 sequence: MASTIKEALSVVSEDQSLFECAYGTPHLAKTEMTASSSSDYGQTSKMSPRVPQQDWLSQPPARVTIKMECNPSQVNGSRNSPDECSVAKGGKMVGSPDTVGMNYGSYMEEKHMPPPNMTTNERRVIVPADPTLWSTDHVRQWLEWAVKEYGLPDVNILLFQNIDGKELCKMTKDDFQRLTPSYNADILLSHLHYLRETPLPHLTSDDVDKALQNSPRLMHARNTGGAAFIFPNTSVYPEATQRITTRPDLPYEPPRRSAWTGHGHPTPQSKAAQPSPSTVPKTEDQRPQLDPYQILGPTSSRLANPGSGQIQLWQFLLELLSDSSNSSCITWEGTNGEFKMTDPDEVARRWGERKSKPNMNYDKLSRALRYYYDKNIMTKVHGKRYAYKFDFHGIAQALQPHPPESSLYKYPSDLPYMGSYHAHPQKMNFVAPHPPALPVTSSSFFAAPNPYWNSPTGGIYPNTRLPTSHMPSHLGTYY
Method in brief: as §1

ELF1 = ELF1 (Homo sapiens, UniProt P32519 1-619)
Method in brief: as §1

EHF = target: T5, EHF (Homo sapiens, UniProt Q9NZC4 1-300)
T5 sequence: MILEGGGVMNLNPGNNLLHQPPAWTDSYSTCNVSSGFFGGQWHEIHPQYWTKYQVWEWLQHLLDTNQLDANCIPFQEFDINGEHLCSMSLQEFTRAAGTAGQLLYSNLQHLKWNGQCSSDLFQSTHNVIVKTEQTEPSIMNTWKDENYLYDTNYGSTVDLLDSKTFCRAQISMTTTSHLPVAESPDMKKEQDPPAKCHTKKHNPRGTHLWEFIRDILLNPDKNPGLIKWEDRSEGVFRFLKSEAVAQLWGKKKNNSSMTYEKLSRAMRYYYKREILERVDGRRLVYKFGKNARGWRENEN
Method in brief: as §1

SPI1 = SPI1 (Homo sapiens, UniProt P17947 1-270)
Method in brief: as §1

SPIB = SPIB (Homo sapiens, UniProt Q01892 1-262)
Method in brief: as §1

ELK3 = target: T6, ELK3 (Homo sapiens, UniProt P41970 1-407)
T6 sequence: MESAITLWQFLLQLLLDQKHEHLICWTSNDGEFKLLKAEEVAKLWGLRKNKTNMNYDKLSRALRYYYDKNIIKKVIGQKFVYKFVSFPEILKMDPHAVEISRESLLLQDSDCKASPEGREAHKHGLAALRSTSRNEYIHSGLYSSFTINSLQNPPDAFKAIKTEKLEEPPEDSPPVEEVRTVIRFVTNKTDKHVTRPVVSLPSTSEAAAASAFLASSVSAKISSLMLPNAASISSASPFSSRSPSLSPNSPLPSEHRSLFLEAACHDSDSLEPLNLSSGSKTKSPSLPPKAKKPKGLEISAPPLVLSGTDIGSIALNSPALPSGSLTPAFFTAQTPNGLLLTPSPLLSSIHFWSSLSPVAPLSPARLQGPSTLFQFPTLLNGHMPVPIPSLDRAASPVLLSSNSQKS
Method in brief: as §1

Sequence of SPIB (Q01892 whole entry): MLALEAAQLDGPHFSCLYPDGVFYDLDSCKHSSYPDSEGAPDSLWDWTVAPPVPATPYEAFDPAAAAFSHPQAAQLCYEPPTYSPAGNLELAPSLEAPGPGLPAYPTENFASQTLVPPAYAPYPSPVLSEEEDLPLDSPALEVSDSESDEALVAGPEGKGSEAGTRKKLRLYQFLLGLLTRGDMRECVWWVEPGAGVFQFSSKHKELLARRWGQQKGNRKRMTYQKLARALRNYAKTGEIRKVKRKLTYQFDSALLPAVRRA
Sequence of ELF1 (P32519 whole entry): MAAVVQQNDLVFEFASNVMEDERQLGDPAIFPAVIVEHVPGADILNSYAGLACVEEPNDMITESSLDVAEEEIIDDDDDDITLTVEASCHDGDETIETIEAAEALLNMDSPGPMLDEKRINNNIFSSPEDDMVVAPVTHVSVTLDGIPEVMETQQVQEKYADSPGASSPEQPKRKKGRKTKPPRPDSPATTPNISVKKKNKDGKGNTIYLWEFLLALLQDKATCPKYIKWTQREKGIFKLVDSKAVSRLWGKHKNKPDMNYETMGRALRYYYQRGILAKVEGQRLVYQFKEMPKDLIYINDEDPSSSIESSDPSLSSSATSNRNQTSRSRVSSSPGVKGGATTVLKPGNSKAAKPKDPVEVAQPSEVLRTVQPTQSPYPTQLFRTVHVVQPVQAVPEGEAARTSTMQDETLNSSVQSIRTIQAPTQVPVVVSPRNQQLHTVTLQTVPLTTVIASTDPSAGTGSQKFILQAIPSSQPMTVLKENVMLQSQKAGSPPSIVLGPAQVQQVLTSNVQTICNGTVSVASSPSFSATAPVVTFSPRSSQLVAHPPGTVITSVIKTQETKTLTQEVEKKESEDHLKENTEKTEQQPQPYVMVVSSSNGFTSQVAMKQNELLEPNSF

AATTGT
binding signal (FLI1): 1.3 fold enrichment (6-mer frequency, TF over GST control)
binding signal (ELK1): 1.2 fold enrichment (6-mer frequency, TF over GST control)
binding signal (GABPA): 1.21 fold enrichment (6-mer frequency, TF over GST control)
binding signal (ERG): 1.28 fold enrichment (6-mer frequency, TF over GST control)
binding signal (ELF1): 1.27 fold enrichment (6-mer frequency, TF over GST control)
binding signal (EHF): 1.23 fold enrichment (6-mer frequency, TF over GST control)
binding signal (SPI1): 1.33 fold enrichment (6-mer frequency, TF over GST control)
binding signal (SPIB): 1.34 fold enrichment (6-mer frequency, TF over GST control)
binding signal (ELK3): 1.29 fold enrichment (6-mer frequency, TF over GST control)

TACGTA
binding signal (FLI1): 1.41 fold enrichment (6-mer frequency, TF over GST control)
binding signal (ELK1): 1.36 fold enrichment (6-mer frequency, TF over GST control)
binding signal (GABPA): 1.31 fold enrichment (6-mer frequency, TF over GST control)
binding signal (ERG): 1.2 fold enrichment (6-mer frequency, TF over GST control)
binding signal (ELF1): 1.32 fold enrichment (6-mer frequency, TF over GST control)
binding signal (EHF): 1.41 fold enrichment (6-mer frequency, TF over GST control)
binding signal (SPI1): 1.35 fold enrichment (6-mer frequency, TF over GST control)
binding signal (SPIB): 1.15 fold enrichment (6-mer frequency, TF over GST control)
binding signal (ELK3): 1.37 fold enrichment (6-mer frequency, TF over GST control)

GTATAT
binding signal (FLI1): 1.13 fold enrichment (6-mer frequency, TF over GST control)
binding signal (ELK1): 1.22 fold enrichment (6-mer frequency, TF over GST control)
binding signal (GABPA): 1.13 fold enrichment (6-mer frequency, TF over GST control)
binding signal (ERG): 1.09 fold enrichment (6-mer frequency, TF over GST control)
binding signal (ELF1): 1.17 fold enrichment (6-mer frequency, TF over GST control)
binding signal (EHF): 1.2 fold enrichment (6-mer frequency, TF over GST control)
binding signal (SPI1): 1.13 fold enrichment (6-mer frequency, TF over GST control)
binding signal (SPIB): 1.23 fold enrichment (6-mer frequency, TF over GST control)
binding signal (ELK3): 1.11 fold enrichment (6-mer frequency, TF over GST control)

CCTCTA
binding signal (FLI1): 1.24 fold enrichment (6-mer frequency, TF over GST control)
binding signal (ELK1): 1.48 fold enrichment (6-mer frequency, TF over GST control)
binding signal (GABPA): 1.39 fold enrichment (6-mer frequency, TF over GST control)
binding signal (ERG): 1.32 fold enrichment (6-mer frequency, TF over GST control)
binding signal (ELF1): 1.42 fold enrichment (6-mer frequency, TF over GST control)
binding signal (EHF): 1.31 fold enrichment (6-mer frequency, TF over GST control)
binding signal (SPI1): 1.33 fold enrichment (6-mer frequency, TF over GST control)
binding signal (SPIB): 1.38 fold enrichment (6-mer frequency, TF over GST control)
binding signal (ELK3): 1.32 fold enrichment (6-mer frequency, TF over GST control)

CCGGCT
binding signal (FLI1): 1.75 fold enrichment (6-mer frequency, TF over GST control)
binding signal (ELK1): 1.62 fold enrichment (6-mer frequency, TF over GST control)
binding signal (GABPA): 1.65 fold enrichment (6-mer frequency, TF over GST control)
binding signal (ERG): 1.74 fold enrichment (6-mer frequency, TF over GST control)
binding signal (ELF1): 1.68 fold enrichment (6-mer frequency, TF over GST control)
binding signal (EHF): 1.77 fold enrichment (6-mer frequency, TF over GST control)
binding signal (SPI1): 1.73 fold enrichment (6-mer frequency, TF over GST control)
binding signal (SPIB): 1.91 fold enrichment (6-mer frequency, TF over GST control)
binding signal (ELK3): 1.62 fold enrichment (6-mer frequency, TF over GST control)

CGCCTT
binding signal (FLI1): 1.45 fold enrichment (6-mer frequency, TF over GST control)
binding signal (ELK1): 1.43 fold enrichment (6-mer frequency, TF over GST control)
binding signal (GABPA): 1.45 fold enrichment (6-mer frequency, TF over GST control)
binding signal (ERG): 1.44 fold enrichment (6-mer frequency, TF over GST control)
binding signal (ELF1): 1.44 fold enrichment (6-mer frequency, TF over GST control)
binding signal (EHF): 1.34 fold enrichment (6-mer frequency, TF over GST control)
binding signal (SPI1): 1.35 fold enrichment (6-mer frequency, TF over GST control)
binding signal (SPIB): 1.43 fold enrichment (6-mer frequency, TF over GST control)
binding signal (ELK3): 1.46 fold enrichment (6-mer frequency, TF over GST control)

TCTTCC
binding signal (FLI1): 2.61 fold enrichment (6-mer frequency, TF over GST control)
binding signal (ELK1): 2.52 fold enrichment (6-mer frequency, TF over GST control)
binding signal (GABPA): 2.39 fold enrichment (6-mer frequency, TF over GST control)
binding signal (ERG): 2.86 fold enrichment (6-mer frequency, TF over GST control)
binding signal (ELF1): 2.65 fold enrichment (6-mer frequency, TF over GST control)
binding signal (EHF): 2.76 fold enrichment (6-mer frequency, TF over GST control)
binding signal (SPI1): 2.46 fold enrichment (6-mer frequency, TF over GST control)
binding signal (SPIB): 2.75 fold enrichment (6-mer frequency, TF over GST control)
binding signal (ELK3): 2.79 fold enrichment (6-mer frequency, TF over GST control)

From PMC7862700, “An all-to-all approach to the identification of sequence-specific readers for epigenetic DNA modifications on cytosine”
